Experimental data as given in PubChem BioAssay.
Values without a mark were called inactive. How the calls were made is not given here.

tested on: Aerobactin synthetase IucA (Klebsiella pneumoniae, hypervirulent); experiment: biochemical IucA inhibition screen of LOPAC library by absorbance (AID 1346212); conditions: IucA enzyme assay, absorbance (OD) readout; stronger effect = lower value;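 tested at 8 µM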;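 further: 100% = no compound wells and 0% = no enzyme wells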

Row | SMILES | remaining activity [%]
1 | C[C@@]12C(=O)OC(=O)[C@]1(C)[C@H]1CC[C@@H]2O1 | 118
2 | Nc1nc(N)c2nc(CNc3ccc(C(=O)N[C@@H](CCC(=O)O)C(=O)O)cc3)cnc2n1 | 112
3 | CC#CCOC(=O)c1c(C)nc2sc3c(c2c1N)CCC(O)C3 (stereo not drawn) | 113
4 | C[C@@H](CN1CCC(Cc2ccccc2)CC1)[C@@H](O)c1ccc(O)cc1 | 92.9
5 | CCCCCCCCCCCCCCCC(=O)OC(CC(=O)O)C[N+](C)(C)C (stereo not drawn) | 116
6 | COc1nc(C)nc(Cl)c1NC1=NCCN1 | 119
7 | CCNC(=O)[C@H]1O[C@@H](n2cnc3c(N)nc(NCCc4ccc(CCC(=O)O)cc4)nc32)C(O)[C@H]1O (stereo partly drawn) | 109
8 | O=c1[nH]c(=O)n([C@H]2C[C@H](O)[C@@H](CO)O2)cc1/C=C/Br | 123
